# Calls of active or inactive are those of the source.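 How the source made its calls, unless noted: active means luciferase signal above three times the same-plate solvent-only control wells; inactive means the rest.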
# Columns and labels:
# [1] = target: 6-phosphogluconate dehydrogenase, decarboxylating (Homo sapiens) (UniProt P52209); experiment: inhibition of human phosphogluconate dehydrogenase – biochemical, recombinant enzyme, NADPH absorbance, primary screen (AID 1159550;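 active means at least 20% inhibition of 6-phosphogluconate dehydrogenase activity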); settings: recombinant 6PGD, NADPH absorbance 341 nm; at 10 µM; stronger effect = higher value
# Sequence of 6-phosphogluconate dehydrogenase, decarboxylating (Homo sapiens) (P52209 whole entry, looked up): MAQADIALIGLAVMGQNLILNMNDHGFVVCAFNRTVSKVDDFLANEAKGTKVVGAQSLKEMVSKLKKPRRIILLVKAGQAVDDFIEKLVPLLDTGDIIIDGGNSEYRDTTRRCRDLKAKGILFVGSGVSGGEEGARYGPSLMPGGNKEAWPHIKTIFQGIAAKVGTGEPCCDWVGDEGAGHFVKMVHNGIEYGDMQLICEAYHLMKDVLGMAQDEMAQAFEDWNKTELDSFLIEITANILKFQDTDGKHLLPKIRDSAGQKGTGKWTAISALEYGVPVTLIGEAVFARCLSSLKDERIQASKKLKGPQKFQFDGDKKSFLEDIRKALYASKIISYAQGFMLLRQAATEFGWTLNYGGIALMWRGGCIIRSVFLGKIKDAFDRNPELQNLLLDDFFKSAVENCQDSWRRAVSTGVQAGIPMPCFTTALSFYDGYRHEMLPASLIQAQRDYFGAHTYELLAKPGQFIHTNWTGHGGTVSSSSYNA
# [2] = EMT-state selective cytotoxicity in co-culture – imaging, PC-3E GFP, TEM4-18 mCherry, primary screen (AID 1345086;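 active means compounds killing one labelled cell type while sparing the other, by normalised counts and ratio limits, not self-fluorescent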;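 on all read-outs here: cells exposed to compound for 72 h before imaging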;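 on red/green cell ratio (normalised): normalised mesenchymal count divided by normalised epithelial count so high means epithelial killing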); settings: PC-3E GFP / TEM4-18 mCherry co-culture, imaging cell counts, at 1 µM; for red/green cell ratio (normalised): actives lie on both sides, counts scaled to control wells, 1 = unselective
# [3] = target: Mitogen-activated protein kinase 7 (Homo sapiens) (UniProt Q13164); experiment: Gal4-ERK5 driven luciferase induction – cell-based, HTS, primary screen (AID 1508626); settings: HeLa Gal4-ERK5 transactivation, 18 h, at 5 µM, stronger effect = higher value;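 further: luciferase driven by Gal4-ERK5 fusion binding five Gal4 sites before minimal TATA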
# Sequence of Mitogen-activated protein kinase 7 (Homo sapiens) (Q13164 whole entry, looked up, the tested form may be a part): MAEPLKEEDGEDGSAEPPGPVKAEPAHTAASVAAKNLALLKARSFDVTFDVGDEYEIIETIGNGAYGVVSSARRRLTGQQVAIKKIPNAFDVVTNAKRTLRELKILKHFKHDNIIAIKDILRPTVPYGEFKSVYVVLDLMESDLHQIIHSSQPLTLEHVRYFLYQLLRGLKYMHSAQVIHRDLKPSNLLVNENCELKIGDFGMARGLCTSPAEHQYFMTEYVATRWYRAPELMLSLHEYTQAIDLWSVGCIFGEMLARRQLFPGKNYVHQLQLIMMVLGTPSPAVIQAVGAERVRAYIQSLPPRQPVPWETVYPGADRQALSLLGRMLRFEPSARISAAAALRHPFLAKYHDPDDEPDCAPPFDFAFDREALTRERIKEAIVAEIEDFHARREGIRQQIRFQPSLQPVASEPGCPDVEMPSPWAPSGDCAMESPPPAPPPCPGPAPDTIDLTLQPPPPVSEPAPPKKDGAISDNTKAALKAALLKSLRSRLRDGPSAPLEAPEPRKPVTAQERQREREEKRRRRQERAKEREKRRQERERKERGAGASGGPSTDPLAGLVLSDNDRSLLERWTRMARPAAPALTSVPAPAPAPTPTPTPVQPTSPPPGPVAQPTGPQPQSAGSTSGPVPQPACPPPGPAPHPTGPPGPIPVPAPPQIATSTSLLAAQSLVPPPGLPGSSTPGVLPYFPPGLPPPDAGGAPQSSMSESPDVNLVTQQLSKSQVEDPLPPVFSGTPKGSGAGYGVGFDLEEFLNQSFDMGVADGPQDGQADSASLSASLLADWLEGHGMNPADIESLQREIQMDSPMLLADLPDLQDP
# [4] = measured here: epithelial PC-3E GFP cell survival
# [5] = measured here: mesenchymal TEM4-18 mCherry cell survival
Compound,inhibition [1],red/green cell ratio (normalised) [2],"normalised cell number [2, 4]","normalised cell number [2, 5]",luciferase signal [3]
C#CCCCCCCCCCCCC(O)CC(O)CO (stereo not given),6.35% (inactive),0.88 (inactive),0.94,0.82,52 AU (inactive)
O=C(O[C@@H]1Cc2c(O)cc(O)cc2O[C@@H]1c1ccc(O)c(O)c1)c1cc(O)c(O)c(O)c1,5.78% (inactive),0.99 (inactive),0.85,0.83,52 AU (inactive)
CC1=C(/C=C/C(C)=C/C=C/C(C)=C/C=C/C=C(C)/C=C/C=C(C)/C=C/C(=O)[C@]2(C)C[C@@H](O)CC2(C)C)C(C)(C)C[C@H](O)C1,1.92% (inactive),1.16 (inactive),0.85,0.98,20 AU (inactive)
COC(=O)[C@@H]1OC(=O)C2OC23[C@@]1(C)CCC1[C@]2(C)C(C[C@@H](O)[C@]13C)C(C)(C)[C@H](OC(C)=O)C[C@@H]2OC(C)=O (stereo not given in full),-0.817% (inactive),0.93 (inactive),1.09,1.02,64 AU (inactive)
COc1ccc2c(c1)OC1(O)COc3cc(OC)c(OC)cc3C1=C2 (stereo not given),-7.74% (inactive),1.07 (inactive),1.01,1.09,108 AU (inactive)
CC(C)c1ccc2c(c1)CCC1[C@](C)(CN)CCC[C@]21C (stereo not given in full),0.884% (inactive),0.87 (inactive),0.95,0.83,48 AU (inactive)
COc1c(O)cccc1O,-5.16% (inactive),0.77 (inactive),0.96,0.74,76 AU (inactive)
COc1cc(O)c2c(=O)cc(C)oc2c1CC=C(C)C,12.4% (inactive),1.22 (inactive),0.96,1.17,36 AU (inactive)
COc1ccc(-c2coc3c(O)c(OC)ccc3c2=O)cc1,11.6% (inactive),0.97 (inactive),1.1,1.06,100 AU (inactive)
C=C1CCC(C2CC(=O)OC2=O)C(=O)CCC2C1CC2(C)C (stereo not given),13.1% (inactive),0.84 (inactive),1.27,1.06,144 AU (inactive)
Cc1cc(=O)oc2c(O)c(O)ccc12,-1.28% (inactive),1.02 (inactive),0.87,0.89,44 AU (inactive)
O=C1C=CC2=C3c4cc(O)c(O)cc4CC3(O)COC2=C1O (stereo not given),27.6% (active),0.83 (inactive),1.07,0.89,32 AU (inactive)
C=C[C@@](C)(O)CCC1C(=C)CCC2[C@@](C)(CO)CCC[C@]12C (stereo not given in full),4.45% (inactive),0.89 (inactive),1.15,1.03,36 AU (inactive)
CC(C)=CC1C(C(=O)O)C1(C)C (stereo not given),-0.837% (inactive),1.07 (inactive),0.96,1.03,44 AU (inactive)
NC(C(=O)O)C(O)C(=O)O (stereo not given),17.7% (inactive),1.01 (inactive),1.05,1.06,260 AU (active)
COc1ccc(C(=O)/C=C/c2ccccc2)cc1,8.83% (inactive),1.17 (inactive),0.89,1.04,88 AU (inactive)
CCC(C(=O)O)c1ccccc1 (stereo not given),-10% (inactive),1.07 (inactive),1.08,1.15,76 AU (inactive)
N[C@@H](C(=O)O)[C@@H](O)[C@H](O)[C@H](O)CO,9.87% (inactive),1.16 (inactive),1.02,1.18,108 AU (inactive)
Nc1ccccc1C(=O)CC(N)C(=O)O (stereo not given),-2.44% (inactive),1.23 (inactive),0.56,0.69,68 AU (inactive)
C=CC(C1=CC(=O)C(OC)=CC1=O)c1ccc(OC)cc1 (stereo not given),9.18% (inactive),0.93 (inactive),1.1,1.03,36 AU (inactive)
Cc1cc(O)c(C=O)c(O)c1C(=O)O,15% (inactive),0.84 (inactive),1.14,0.95,120 AU (inactive)
COc1cc(O)c(C(=O)c2ccccc2)cc1O,-3.44% (inactive),0.89 (inactive),1.31,1.17,48 AU (inactive)
CC(=O)OC1CCC23CC1(C)CCC2C(C)(C)CC3OC(C)=O (stereo not given),-1.38% (inactive),1.04 (inactive),1.07,1.11,80 AU (inactive)
COc1cc2c(cc1OC)C1(O)C(=O)c3ccc(O)c(C(=O)O)c3OC1CO2 (stereo not given),11.5% (inactive),1 (inactive),1.11,1.11,16 AU (inactive)

Compound,inhibition [1],red/green cell ratio (normalised) [2],"normalised cell number [2, 4]","normalised cell number [2, 5]",luciferase signal [3]
O=C(O)C1=C[C@@H](O)[C@@H](O)[C@H](O)C1,9.48% (inactive),1.05 (inactive),0.91,0.95,88 AU (inactive)
O=C(O)c1cccc(O)c1O,4.23% (inactive),0.96 (inactive),1.23,1.19,20 AU (inactive)
COc1cc2ccc(=O)oc2c(OC)c1OC,1.65% (inactive),0.93 (inactive),0.81,0.75,16 AU (inactive)
COc1ccc(-c2c(O)c3c(OC)c4c(cc3oc2=O)OC(C)(C)C=C4)cc1,11.4% (inactive),0.9 (inactive),1.02,0.92,88 AU (inactive)
COC1(C)CCC2OC2(C)CCC2C1CC2(C)C (stereo not given),10.7% (inactive),1.21 (inactive),0.76,0.91,80 AU (inactive)
COc1ccc(C(=O)CC(=O)O)c2c1C=CC(C)(C)O2,10.2% (inactive),0.95 (inactive),0.98,0.93,60 AU (inactive)
C=CC1=C(C)/C(=C/c2[nH]c(Cc3[nH]c(/C=C4\NC(=O)C(C)=C4C=C)c(C)c3CCC(=O)O)c(CCC(=O)O)c2C)NC1=O,2.22% (inactive),0.85 (inactive),1.14,0.97,60 AU (inactive)
COc1cc(OC)c2c(=O)c(-c3ccc4c(c3)OCO4)coc2c1,7.77% (inactive),1.06 (inactive),1.13,1.2,92 AU (inactive)
Oc1ccc([C@H]2Oc3cc(O)cc(O)c3C[C@H]2O)cc1,2.29% (inactive),0.95 (inactive),0.99,0.94,140 AU (inactive)
NCCC(=O)N[C@@H](Cc1cnc[nH]1)C(=O)O,-1.18% (inactive),1.1 (inactive),0.93,1.03,100 AU (inactive)
CC(C)=CCc1c(O)cc2oc(C)cc(=O)c2c1O,8.51% (inactive),0.93 (inactive),1.18,1.1,52 AU (inactive)
Cc1cc(OC(=O)c2c(C)cc(O)cc2O)cc(O)c1C(=O)O,1.29% (inactive),0.82 (inactive),1.06,0.87,12 AU (inactive)
CCc1ccc2c(O)c3c(cc2c1C(=O)OC)C(=O)c1c(O)ccc(O)c1C3=O,-5.67% (inactive),0.83 (inactive),1.11,0.92,44 AU (inactive)
COc1c(-c2coc3cc4c(cc3c2=O)CC(O)C(C)(C)O4)ccc2c1C=CC(C)(C)O2 (stereo not given),-4.11% (inactive),0.82 (inactive),1.08,0.88,24 AU (inactive)
CC(=O)O[C@H]1C[C@@H](OC(C)=O)C(C)(C)C2C[C@@H](OC(C)=O)[C@@]3(C)C4=CC(=O)O[C@@H](c5ccoc5)[C@]4(C)CCC3[C@]21C (stereo not given in full),0.0743% (inactive),1.01 (inactive),1,1.01,16 AU (inactive)
O=C1c2ccccc2C(=O)c2c(O)c(O)cc(O)c21,17.9% (inactive),1.09 (inactive),0.94,1.02,100 AU (inactive)
CCCCCC1C(=O)CCC1CC(=O)O (stereo not given),-5.33% (inactive),0.91 (inactive),0.07,0.07,56 AU (inactive)
C=C(C)C1CC=C(CO)CC1 (stereo not given),1.85% (inactive),1.04 (inactive),0.95,0.99,68 AU (inactive)
COc1ccc(-c2cc(=O)c3c(OC(C)=O)cc(OC(C)=O)cc3o2)cc1,-1.6% (inactive),0.89 (inactive),1.06,0.95,60 AU (inactive)
O=C(O)c1nc2cc(Cl)c(Cl)cc2[nH]c1=O,-11.6% (inactive),0.95 (inactive),1.19,1.12,36 AU (inactive)
CC(=O)O[C@@H]1CC2C(C)(CC[C@H](O)C2(C)C)C2CC[C@]3(C)C(=CC(=O)O[C@H]3c3ccoc3)C21C (stereo not given in full),0.669% (inactive),1.03 (inactive),1.07,1.1,16 AU (inactive)
COc1ccc2c(c1)OCC(Cc1ccc(OC)c(OC(C)=O)c1)C2=O (stereo not given),2.88% (inactive),0.86 (inactive),0.47,0.4,80 AU (inactive)
CC(C)c1c(O)c(-c2cc3c(c(C(C)C)c2O)CCC2C(C)(C)CCC[C@]32C)cc2c1CCC1C(C)(C)CCC[C@]21C (stereo not given in full),-2.25% (inactive),1 (inactive),1.03,1.03,40 AU (inactive)
